Test results: article PMC7862700, “An all-to-all approach to the identification of sequence-specific readers for epigenetic DNA modifications on cytosine”

Tests used:
Test in all cases: DAPPL (digital affinity profiling via proximity ligation, sequencing); 10 mM Tris-HCl pH 7.5, 50 mM NaCl, 1 mM DTT, 4% glycerol, room temperature, 30 min; GST-TFs on glutathione beads, 16-mer random dsDNA library, 0.1% formaldehyde crosslink after washing; high values mean tight binding
FEV = biological target: T1, FEV (Homo sapiens, UniProt Q99581 1-238); conditions: protein: recombinant; tags: N-terminal GST; dsDNA, one strand shown
T1 sequence: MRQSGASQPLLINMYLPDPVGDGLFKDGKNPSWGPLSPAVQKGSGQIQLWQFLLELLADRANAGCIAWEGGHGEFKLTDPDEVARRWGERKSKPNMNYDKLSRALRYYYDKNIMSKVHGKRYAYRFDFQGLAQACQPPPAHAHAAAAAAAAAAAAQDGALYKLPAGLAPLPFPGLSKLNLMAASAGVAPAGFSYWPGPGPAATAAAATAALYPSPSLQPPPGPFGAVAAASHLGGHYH
Summary of the method: (§1)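 The binding signal reported is, for every hexamer, its read frequency for a factor over its read frequency for the tag-only sample. Reads came from pools of yeast-expressed, GST-fused human transcription factors on glutathione beads, barcoded with DNA and mixed with that sample, which were incubated with 200 nmole of a random double-stranded 16-mer DNA library in Tris/NaCl/DTT/glycerol buffer at room temperature for 30 min. After washing, the pools were crosslinked with 0.1% formaldehyde, proximity-ligated with BsaI/T4 ligase for 1 h at 37 °C, PCR-amplified and sequenced on an Illumina NextSeq500.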

ETV5 = ETV5 (Homo sapiens, UniProt P41161 1-510); conditions: protein: recombinant; tags: N-terminal GST; dsDNA, one strand shown
Summary of the method: as §1

HSF1 = HSF1 (Homo sapiens, UniProt Q00613 1-529); conditions: protein: recombinant; tags: N-terminal GST; chain copies: 3; dsDNA, one strand shown
Summary of the method: as §1

SPIC = biological target: T2, SPIC (Homo sapiens, UniProt Q8N5J4 1-248); conditions: protein: recombinant; tags: N-terminal GST; dsDNA, one strand shown
T2 sequence: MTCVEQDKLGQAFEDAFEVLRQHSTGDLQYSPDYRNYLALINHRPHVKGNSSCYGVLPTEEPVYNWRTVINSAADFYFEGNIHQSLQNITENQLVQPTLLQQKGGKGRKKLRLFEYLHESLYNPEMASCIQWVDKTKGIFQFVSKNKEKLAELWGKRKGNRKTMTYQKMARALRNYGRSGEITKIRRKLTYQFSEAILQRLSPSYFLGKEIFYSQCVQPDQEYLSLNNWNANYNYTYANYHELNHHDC
Summary of the method: as §1

ELF4 = ELF4 (Homo sapiens, UniProt Q99607 1-663); conditions: protein: recombinant; tags: N-terminal GST; dsDNA, one strand shown
Summary of the method: as §1

ELK4 = biological target: T3, ELK4 (Homo sapiens, UniProt P28324-2 1-405); conditions: protein: recombinant; tags: N-terminal GST; dsDNA, one strand shown
T3 sequence: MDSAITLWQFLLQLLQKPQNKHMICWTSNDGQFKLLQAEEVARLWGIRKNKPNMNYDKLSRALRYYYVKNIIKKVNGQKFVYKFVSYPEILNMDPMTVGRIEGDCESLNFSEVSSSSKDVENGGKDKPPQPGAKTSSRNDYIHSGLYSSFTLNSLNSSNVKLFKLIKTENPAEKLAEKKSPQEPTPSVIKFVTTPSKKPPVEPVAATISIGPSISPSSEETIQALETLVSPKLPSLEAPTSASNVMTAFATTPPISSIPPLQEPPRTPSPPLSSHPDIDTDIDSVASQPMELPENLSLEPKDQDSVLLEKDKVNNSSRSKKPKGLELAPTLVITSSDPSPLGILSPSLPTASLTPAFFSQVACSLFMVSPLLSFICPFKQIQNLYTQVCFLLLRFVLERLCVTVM
Summary of the method: as §1

ETV2 = biological target: T4, ETV2 (Homo sapiens, UniProt O00321 1-342); conditions: protein: recombinant; tags: N-terminal GST; dsDNA, one strand shown
T4 sequence: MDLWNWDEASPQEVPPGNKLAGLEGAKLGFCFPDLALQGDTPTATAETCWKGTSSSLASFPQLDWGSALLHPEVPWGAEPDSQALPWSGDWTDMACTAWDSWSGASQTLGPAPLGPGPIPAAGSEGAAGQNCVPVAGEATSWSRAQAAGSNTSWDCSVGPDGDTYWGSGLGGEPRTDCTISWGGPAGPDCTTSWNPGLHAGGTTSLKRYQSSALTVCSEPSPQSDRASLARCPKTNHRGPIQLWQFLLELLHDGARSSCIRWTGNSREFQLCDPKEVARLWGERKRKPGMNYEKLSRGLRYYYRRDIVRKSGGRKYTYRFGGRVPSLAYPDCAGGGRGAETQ
Summary of the method: as §1

ELF3 = biological target: T5, ELF3 (Homo sapiens, UniProt P78545 1-371); conditions: protein: recombinant; tags: N-terminal GST; dsDNA, one strand shown
T5 sequence: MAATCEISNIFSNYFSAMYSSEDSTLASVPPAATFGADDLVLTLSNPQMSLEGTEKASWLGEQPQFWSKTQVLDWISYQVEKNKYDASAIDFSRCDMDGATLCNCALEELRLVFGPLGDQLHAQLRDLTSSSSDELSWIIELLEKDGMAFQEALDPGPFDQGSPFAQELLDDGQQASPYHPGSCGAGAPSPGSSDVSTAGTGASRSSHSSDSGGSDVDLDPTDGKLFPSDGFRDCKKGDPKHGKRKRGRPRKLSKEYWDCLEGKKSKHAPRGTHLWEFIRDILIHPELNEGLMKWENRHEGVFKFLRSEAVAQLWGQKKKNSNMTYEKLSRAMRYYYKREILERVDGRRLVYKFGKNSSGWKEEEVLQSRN
Summary of the method: as §1

CRX = CRX (Homo sapiens, UniProt O43186 1-299); conditions: protein: recombinant; tags: N-terminal GST; dsDNA, one strand shown
Summary of the method: as §1

ETV1 = ETV1 (Homo sapiens, UniProt P50549 1-477); conditions: protein: recombinant; tags: N-terminal GST; dsDNA, one strand shown
Summary of the method: as §1

ERF = biological target: T6, ERF (Homo sapiens, UniProt P50548 1-548); conditions: protein: recombinant; tags: N-terminal GST; dsDNA, one strand shown
T6 sequence: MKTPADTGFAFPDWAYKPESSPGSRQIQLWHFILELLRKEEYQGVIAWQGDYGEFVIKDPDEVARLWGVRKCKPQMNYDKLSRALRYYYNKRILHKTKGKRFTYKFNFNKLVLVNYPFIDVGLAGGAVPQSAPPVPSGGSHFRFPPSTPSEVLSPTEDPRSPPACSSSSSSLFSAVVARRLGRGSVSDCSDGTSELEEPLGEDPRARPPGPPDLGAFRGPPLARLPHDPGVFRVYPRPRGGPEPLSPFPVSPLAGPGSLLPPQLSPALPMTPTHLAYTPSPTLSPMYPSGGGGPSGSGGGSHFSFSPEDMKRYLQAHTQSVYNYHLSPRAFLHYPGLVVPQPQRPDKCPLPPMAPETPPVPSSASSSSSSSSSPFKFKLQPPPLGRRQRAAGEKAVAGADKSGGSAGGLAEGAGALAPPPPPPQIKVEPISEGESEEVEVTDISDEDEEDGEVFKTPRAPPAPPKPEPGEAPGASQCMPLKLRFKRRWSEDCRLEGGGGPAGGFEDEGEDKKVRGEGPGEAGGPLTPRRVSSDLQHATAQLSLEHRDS
Summary of the method: as §1

ETV3L = biological target: T7, ETV3L (Homo sapiens, UniProt Q6ZN32 1-361); conditions: protein: recombinant; tags: N-terminal GST; dsDNA, one strand shown
T7 sequence: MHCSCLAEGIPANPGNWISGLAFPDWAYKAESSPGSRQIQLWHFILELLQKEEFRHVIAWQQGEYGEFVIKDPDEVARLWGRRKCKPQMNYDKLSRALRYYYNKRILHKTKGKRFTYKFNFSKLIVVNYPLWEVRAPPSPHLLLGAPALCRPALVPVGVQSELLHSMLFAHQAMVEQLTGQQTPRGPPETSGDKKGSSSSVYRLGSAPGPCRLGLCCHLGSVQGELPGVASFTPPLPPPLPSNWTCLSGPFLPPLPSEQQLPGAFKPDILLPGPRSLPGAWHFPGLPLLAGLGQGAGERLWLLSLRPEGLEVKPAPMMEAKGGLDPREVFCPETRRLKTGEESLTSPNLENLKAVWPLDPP
Summary of the method: as §1

ETS2 = biological target: T8, ETS2 (Homo sapiens, UniProt P15036 1-469); conditions: protein: recombinant; tags: N-terminal GST; dsDNA, one strand shown
T8 sequence: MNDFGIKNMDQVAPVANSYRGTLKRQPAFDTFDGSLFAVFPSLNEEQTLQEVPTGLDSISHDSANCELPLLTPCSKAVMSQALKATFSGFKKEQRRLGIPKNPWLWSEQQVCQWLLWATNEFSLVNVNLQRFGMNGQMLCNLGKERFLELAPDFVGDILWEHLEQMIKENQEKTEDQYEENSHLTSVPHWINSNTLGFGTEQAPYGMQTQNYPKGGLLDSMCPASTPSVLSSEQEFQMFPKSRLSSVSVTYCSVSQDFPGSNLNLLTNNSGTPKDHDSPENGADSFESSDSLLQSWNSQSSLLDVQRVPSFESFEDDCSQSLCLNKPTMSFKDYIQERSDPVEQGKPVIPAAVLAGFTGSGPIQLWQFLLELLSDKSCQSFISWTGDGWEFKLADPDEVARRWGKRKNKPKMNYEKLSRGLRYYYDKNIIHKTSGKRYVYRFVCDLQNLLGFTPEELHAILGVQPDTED
Summary of the method: as §1

SPDEF = biological target: T9, SPDEF (Homo sapiens, UniProt O95238 1-335); conditions: protein: recombinant; tags: N-terminal GST; dsDNA, one strand shown
T9 sequence: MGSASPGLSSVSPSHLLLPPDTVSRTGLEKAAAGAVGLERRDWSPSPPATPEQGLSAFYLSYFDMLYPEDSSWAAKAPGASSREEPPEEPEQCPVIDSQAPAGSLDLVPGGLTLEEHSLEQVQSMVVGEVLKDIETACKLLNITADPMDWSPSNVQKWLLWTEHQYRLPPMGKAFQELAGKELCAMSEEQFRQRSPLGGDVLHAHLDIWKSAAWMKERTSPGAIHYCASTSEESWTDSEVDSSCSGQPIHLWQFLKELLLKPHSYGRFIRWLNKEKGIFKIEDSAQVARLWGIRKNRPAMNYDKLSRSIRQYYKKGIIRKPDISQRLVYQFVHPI
Summary of the method: as §1

ETV7 = biological target: T10, ETV7 (Homo sapiens, UniProt Q9Y603 1-341); conditions: protein: recombinant; tags: N-terminal GST; dsDNA, one strand shown
T10 sequence: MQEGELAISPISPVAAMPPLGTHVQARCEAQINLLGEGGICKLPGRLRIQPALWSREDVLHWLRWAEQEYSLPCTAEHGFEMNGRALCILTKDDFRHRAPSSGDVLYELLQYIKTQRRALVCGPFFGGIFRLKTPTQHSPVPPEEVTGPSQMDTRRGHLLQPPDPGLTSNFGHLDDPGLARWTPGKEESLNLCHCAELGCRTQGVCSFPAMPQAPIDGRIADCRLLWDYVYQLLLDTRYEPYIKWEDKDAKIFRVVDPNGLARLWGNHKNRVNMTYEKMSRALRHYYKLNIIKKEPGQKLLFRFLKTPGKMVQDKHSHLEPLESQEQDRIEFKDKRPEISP
Summary of the method: as §1

ELF5 = biological target: T11, ELF5 (Homo sapiens, UniProt Q9UKW6-2 1-255); conditions: protein: recombinant; tags: N-terminal GST; dsDNA, one strand shown
T11 sequence: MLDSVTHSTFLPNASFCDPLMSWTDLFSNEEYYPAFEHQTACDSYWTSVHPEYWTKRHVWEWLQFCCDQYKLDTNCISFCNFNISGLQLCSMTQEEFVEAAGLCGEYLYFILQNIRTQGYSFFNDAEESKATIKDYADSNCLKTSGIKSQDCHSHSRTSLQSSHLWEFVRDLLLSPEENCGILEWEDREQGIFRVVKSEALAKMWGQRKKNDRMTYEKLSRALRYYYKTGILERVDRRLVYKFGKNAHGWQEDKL
Summary of the method: as §1

ETV3 = biological target: T12, ETV3 (Homo sapiens, UniProt P41162-2 1-143); conditions: protein: recombinant; tags: N-terminal GST; dsDNA, one strand shown
T12 sequence: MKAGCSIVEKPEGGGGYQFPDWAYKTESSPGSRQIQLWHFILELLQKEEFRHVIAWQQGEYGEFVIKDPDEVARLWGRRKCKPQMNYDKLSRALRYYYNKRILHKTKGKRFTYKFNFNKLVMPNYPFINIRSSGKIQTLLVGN
Summary of the method: as §1

ETV6 = ETV6 (Homo sapiens, UniProt P41212 1-452); conditions: protein: recombinant; tags: N-terminal GST; dsDNA, one strand shown
Summary of the method: as §1

ETV5, sequence (P41161 whole entry): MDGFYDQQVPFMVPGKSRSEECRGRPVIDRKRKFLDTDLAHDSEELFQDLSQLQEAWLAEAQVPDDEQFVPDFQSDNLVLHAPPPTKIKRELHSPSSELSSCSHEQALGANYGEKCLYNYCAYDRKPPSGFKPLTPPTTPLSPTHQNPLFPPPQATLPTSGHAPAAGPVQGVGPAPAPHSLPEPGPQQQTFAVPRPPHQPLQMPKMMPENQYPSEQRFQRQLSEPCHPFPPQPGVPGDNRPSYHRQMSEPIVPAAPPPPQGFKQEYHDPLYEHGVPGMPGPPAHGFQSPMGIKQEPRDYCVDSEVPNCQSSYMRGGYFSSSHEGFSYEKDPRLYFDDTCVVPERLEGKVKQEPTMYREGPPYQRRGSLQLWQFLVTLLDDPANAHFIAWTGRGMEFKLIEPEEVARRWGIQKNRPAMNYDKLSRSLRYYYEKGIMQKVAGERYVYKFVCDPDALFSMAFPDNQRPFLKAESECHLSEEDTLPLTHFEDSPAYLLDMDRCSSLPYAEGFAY
ELF4, sequence (Q99607 whole entry): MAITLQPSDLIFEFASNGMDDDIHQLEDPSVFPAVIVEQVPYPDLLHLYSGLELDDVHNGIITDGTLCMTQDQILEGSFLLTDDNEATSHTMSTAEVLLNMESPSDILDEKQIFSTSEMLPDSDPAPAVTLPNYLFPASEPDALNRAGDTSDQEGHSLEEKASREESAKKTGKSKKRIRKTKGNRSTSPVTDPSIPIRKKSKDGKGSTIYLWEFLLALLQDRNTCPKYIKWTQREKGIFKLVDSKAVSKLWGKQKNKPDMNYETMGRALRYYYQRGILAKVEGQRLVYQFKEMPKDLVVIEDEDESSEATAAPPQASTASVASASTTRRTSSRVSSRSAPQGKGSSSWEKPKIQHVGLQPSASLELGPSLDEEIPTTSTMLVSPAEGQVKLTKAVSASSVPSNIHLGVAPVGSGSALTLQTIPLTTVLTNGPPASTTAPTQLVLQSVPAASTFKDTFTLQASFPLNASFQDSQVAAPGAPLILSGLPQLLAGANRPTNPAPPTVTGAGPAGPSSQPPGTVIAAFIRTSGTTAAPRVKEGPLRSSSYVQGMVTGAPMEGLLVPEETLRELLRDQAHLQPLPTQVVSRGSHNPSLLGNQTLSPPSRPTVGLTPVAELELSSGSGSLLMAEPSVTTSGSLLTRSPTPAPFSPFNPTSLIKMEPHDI
ETV1, sequence (P50549 whole entry): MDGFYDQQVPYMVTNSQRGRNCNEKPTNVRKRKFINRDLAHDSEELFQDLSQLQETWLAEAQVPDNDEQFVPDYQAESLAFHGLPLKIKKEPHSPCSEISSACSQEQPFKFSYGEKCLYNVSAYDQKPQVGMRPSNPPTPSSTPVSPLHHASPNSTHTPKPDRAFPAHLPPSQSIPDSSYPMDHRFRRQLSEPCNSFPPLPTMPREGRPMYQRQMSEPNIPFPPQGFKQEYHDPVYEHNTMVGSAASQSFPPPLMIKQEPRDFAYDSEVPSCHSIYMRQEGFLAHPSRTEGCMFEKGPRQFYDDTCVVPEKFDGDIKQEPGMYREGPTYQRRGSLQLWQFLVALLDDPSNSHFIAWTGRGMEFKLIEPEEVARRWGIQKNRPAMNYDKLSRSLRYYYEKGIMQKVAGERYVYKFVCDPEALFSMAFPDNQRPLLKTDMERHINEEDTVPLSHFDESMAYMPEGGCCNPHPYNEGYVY
CRX, sequence (O43186 whole entry): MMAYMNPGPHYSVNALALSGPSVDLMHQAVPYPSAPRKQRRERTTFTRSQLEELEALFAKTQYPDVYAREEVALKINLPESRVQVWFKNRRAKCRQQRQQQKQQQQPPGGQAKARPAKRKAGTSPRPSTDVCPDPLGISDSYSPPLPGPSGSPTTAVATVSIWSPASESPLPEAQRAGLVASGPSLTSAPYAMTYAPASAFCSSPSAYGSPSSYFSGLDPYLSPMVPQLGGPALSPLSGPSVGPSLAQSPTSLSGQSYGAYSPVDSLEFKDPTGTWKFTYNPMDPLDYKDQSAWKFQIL
HSF1, sequence (Q00613 whole entry): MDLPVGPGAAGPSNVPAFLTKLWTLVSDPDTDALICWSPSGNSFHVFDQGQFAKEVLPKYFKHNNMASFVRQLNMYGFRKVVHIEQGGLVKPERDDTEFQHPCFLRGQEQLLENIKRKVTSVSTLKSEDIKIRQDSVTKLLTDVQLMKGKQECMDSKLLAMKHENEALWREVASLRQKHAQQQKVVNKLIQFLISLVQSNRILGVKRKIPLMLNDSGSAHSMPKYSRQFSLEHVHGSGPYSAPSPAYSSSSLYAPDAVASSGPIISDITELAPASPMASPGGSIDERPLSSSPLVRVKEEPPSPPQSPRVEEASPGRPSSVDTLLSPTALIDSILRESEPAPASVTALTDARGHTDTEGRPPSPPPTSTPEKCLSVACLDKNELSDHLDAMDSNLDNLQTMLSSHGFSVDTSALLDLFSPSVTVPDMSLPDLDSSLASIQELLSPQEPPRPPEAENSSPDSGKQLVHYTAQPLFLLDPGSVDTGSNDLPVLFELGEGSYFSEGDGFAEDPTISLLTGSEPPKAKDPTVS
ETV6, sequence (P41212 whole entry): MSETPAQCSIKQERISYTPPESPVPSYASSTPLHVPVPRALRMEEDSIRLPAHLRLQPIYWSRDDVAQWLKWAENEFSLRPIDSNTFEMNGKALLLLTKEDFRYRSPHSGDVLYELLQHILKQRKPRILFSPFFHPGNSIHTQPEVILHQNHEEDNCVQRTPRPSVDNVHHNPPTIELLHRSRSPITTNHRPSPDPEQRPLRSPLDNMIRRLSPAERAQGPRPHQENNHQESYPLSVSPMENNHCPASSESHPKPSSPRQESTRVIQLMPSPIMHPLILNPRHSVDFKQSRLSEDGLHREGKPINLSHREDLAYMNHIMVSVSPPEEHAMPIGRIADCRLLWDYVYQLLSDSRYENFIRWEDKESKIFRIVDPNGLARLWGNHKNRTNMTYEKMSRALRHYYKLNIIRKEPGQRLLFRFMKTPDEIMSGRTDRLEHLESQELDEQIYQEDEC

## TAACTA
FEV
  binding signal: 1.25 fold enrichment (6-mer frequency, TF over GST control)
ETV5
  binding signal: 1.29 fold enrichment (6-mer frequency, TF over GST control)
HSF1
  binding signal: 1.51 fold enrichment (6-mer frequency, TF over GST control)
SPIC
  binding signal: 1.36 fold enrichment (6-mer frequency, TF over GST control)
ELF4
  binding signal: 1.48 fold enrichment (6-mer frequency, TF over GST control)
ELK4
  binding signal: 1.26 fold enrichment (6-mer frequency, TF over GST control)
ETV2
  binding signal: 1.49 fold enrichment (6-mer frequency, TF over GST control)
ELF3
  binding signal: 1.33 fold enrichment (6-mer frequency, TF over GST control)
CRX
  binding signal: 1.87 fold enrichment (6-mer frequency, TF over GST control)
ETV1
  binding signal: 1.24 fold enrichment (6-mer frequency, TF over GST control)
ERF
  binding signal: 1.38 fold enrichment (6-mer frequency, TF over GST control)
ETV3L
  binding signal: 1.21 fold enrichment (6-mer frequency, TF over GST control)
ETS2
  binding signal: 1.4 fold enrichment (6-mer frequency, TF over GST control)
SPDEF
  binding signal: 1.26 fold enrichment (6-mer frequency, TF over GST control)
ETV7
  binding signal: 1.29 fold enrichment (6-mer frequency, TF over GST control)
ELF5
  binding signal: 1.3 fold enrichment (6-mer frequency, TF over GST control)
ETV3
  binding signal: 1.29 fold enrichment (6-mer frequency, TF over GST control)
ETV6
  binding signal: 1.36 fold enrichment (6-mer frequency, TF over GST control)
